Compound activity (PubChem)
Shown are actives, neighbours in structure and some others; about 3.1% of the full set was active somewhere.
ALOX12 inhib: qHTS Assay for Inhibitors of 12-hLO (12-human lipoxygenase); Polyunsaturated fatty acid lipoxygenase ALOX12 (Homo sapiens), P18054; purified 12-hLO, xylenol orange hydroperoxide absorbance; Potency, µM (doses to about 57.1 µM), for inactives: at the top dose activity change, negative = inhibition, usual class: inhibitors; actives 0.12% (n = 150,000); AID 1452, 2008; further: potency means the concentration at half of the fitted maximal effect; nearly all actives have a fitted effect of over 55% in size
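Purified human 12hLO (150 nM final) was preincubated with compounds for 15 min at room temperature in 25 mM Hepes pH 7.0, 0.01% Triton X-100, then reacted with 40 uM arachidonic acid for 30 min. Hydroperoxide was detected with ferrous iron/xylenol orange.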
ALOX15B inhib: qHTS Assay for Inhibitors of 15-hLO-2 (15-human lipoxygenase 2). Polyunsaturated fatty acid lipoxygenase ALOX15B (Homo sapiens), O15296. purified 15hLO-2, xylenol orange hydroperoxide absorbance. Potency, µM (top dose mostly 57.1 µM), for the others: at the top dose activity change, negative = inhibition, actives largely listed as inhibitors. actives 0.56% (n = 110,000). AID 881, 2007; further: potency means the concentration at half of the fitted maximal effect; nearly all actives have a fitted effect of over 60% in size
Target sequence (O15296 whole entry, looked up): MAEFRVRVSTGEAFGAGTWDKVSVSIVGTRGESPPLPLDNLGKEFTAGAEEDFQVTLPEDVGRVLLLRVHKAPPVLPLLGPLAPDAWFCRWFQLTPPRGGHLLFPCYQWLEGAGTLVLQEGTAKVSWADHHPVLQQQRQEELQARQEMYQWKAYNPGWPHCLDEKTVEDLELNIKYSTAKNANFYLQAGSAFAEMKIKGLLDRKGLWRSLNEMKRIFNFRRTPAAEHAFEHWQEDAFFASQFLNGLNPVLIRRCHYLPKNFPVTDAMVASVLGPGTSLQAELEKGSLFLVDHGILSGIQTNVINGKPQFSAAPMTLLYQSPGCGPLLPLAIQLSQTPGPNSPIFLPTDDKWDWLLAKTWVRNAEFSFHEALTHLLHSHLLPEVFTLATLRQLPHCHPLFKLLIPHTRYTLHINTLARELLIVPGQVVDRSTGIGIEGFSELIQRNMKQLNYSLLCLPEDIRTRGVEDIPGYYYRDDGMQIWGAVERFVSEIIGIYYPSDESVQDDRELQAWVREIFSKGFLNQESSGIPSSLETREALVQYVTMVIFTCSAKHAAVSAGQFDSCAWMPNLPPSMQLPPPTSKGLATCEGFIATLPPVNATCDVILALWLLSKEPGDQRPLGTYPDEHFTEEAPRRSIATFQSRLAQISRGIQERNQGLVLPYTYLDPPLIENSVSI
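Screening format was qHTS against 50 nM purified 15hLO-2 in Hepes pH 7.5 with detergent. Activity follows hydroperoxide formation from 45 uM arachidonic acid, measured as 573:405 nm absorbance ratio of the ferric-xylenol orange complex.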
PNC inhibitor: High Content Assay for Compounds that inhibit the Assembly of the Perinucleolar Compartment; AID 2417, 2010; activity change (PNC), negative = inhibition, % at 10 µM; actives 3.1% (n = 140,000); PC3M PTB-GFP, PNC prevalence imaging, 16 h; hits give low values;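 active means readout at or below -70, meaning at least 70% loss of cells showing the perinucleolar compartment, a nuclear body marking cancer cells; inconclusive means readout between -30 and a set limit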;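 further: plate controls were DMSO wells for no effect and camptothecin positive control wells for full effect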
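PC3M cells stably expressing PTB-GFP, 750–1000 cells/well, treated 16 h at 37 °C with compound (23 nl of library stock), in duplicate. After paraformaldehyde fixation and Hoechst stain, imaged at 20x; PNC prevalence scored by image analysis.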
Starred values were filed as active, the others as inactive; ? = inconclusive; nt = no result shown; [ ] = dose if it differs, or a comment. Unless noted, the call rests on the fitted dose curve; in most records, active means well fitted curve in the direction sought with a large enough effect; inconclusive means small, poorly fitted or top-dose-only effect, or another doubt; inactive means no such curve, though single readings can be large; an effect the other way counts as inactive or inconclusive. Unless noted, on the % scale 0 is the no-effect control and ±100 the full control effect.

SMILES | ALOX12 inhib | ALOX15B inhib | PNC inhibitor
CC(C)NC(=O)c1onc(CSc2ccccc2F)c1C(=O)O | 1% | -7% | -84*
COc1cc(NC(=O)C(=O)NNC(=O)C2CCCCC2)c(OC)cc1Cl | 0% | nt | -95*
CCOC(=O)CSC1=C(C#N)C(c2ccc(C)o2)CC(=O)N1 (centres undefined) | -4% | nt | -85*
CCOC(=O)C1C(=O)CC(C)(O)C(C(=O)OCC)C1c1ccc(F)cc1 (centres undefined) | -9% | -5% | -10
OC[C@@H]1O[C@@H](n2cnc3c(N[C@H]4CCC[C@@H]4O)ncnc32)[C@H](O)[C@H]1O | 0% | 7% | nt
Cc1ccc(S(=O)(=O)O[C@H]2C[C@@H](C(C)(C)C)CC[C@@H]2c2ccccc2)cc1 | 3%[11.4 µM] | -9%[11.4 µM] | nt
COc1ccc(S(=O)(=O)NCC(c2cccnc2)N2CCN(C)CC2)cc1C (centres undefined) | 2% | nt | 24
O=C(Cc1ccccc1)NCC(=O)OCC(=O)c1cccc([N+](=O)[O-])c1 | 0% | nt | 13
COc1ccc2c(c1OC)C(=O)OC2Nc1ncccc1C (centres undefined) | 4% | 0% | 35
COc1ccc(CNc2ncnc3ccc(-c4ccc(C(=O)N(C)C)cc4)cc23)c(OC)c1 | nt | 45% | nt
N[C@@H](C(=O)O)[C@H](CC(=O)O)c1ccc(Cl)cc1 | 1% | 8% | nt
Cc1c(OCc2ccccc2)c(=O)ccn1Cc1ccc(Cl)cc1 | -3% | 45% | 18
COC(=O)/C=C/c1cccc([C@H]2[C@@H]3C=CC[C@@H](C)[C@@H]3C(=O)N2Cc2ccccc2)c1 | -7%[0.00818 µM] | 50%[0.0915 µM] | nt
CC(C)c1nc(SCC(=O)N2CCN(c3ccccc3)CC2)c2c(=O)n(C)c(=O)n(C)c2n1 | -3% | -14% | ?
c1coc(C2Nc3ccccc3C3OCCC23)c1 (centres undefined) | 8% | 15% | 42
COc1ccc(C(=O)N2CCN(Cc3cc(OC)c(O)c(OC)c3)CC2)cc1OC | -24% | -12% | -87*
CCOc1ccccc1C(N)=O | -1% | 2% | nt
Cc1csc(/C(=N\O)c2csc(C)n2)n1 | -6% | 3% | -100*
O=C(NCC1CCCCC1)C1CCCN(C(=O)NC2CCCCC2)C1 (centres undefined) | -3% | 2% | -18
C/C=C/C=C/C(=O)Nc1nccs1 | -5% | nt | -116*
COC(=O)c1cc(O)c(OCc2ccccc2)c(O)c1 | -3% | -5% | -85*
CCCN1C(=O)c2cccc3c(N4CCCCC4)ccc(c23)C1=O | 0% | nt | -88*
COc1ccccc1CNc1ncncc1-c1ccccc1Cl | nt | 23% | nt
CCC(=O)NC(=S)Nc1ccccc1C(=O)OC | -8% | nt | 4
O=C(O)c1ccncc1.O=C(O)c1ccncc1.[Cl][Pt]([Cl])([Cl])[Cl] | -4%[11.4 µM] | 13%[11.4 µM] | nt
SMILES | ALOX12 inhib | ALOX15B inhib | PNC inhibitor
CN(C)Cc1ccccc1-c1cncnc1NCc1cccnc1 | -6% | -3% | nt
CSc1nc2sc3c(c2c(=O)n1C)CCC(C)C3 (centres undefined) | -4% | -23% | 13
COC(=O)C1=C(C(=O)OC)[C@@H]2N(Cc3ccccc3)c3ccccc3[C@@]23C[C@@H](C(=O)OC)N(S(=O)(=O)c2ccc(C)cc2)C3=N1 | 2%[11.4 µM] | nt | nt
CCOC(=O)Cc1csc(NC(=O)C2C3C=CC(C3)C2C(=O)O)n1 (centres undefined) | 4% | -2% | -107*
Cc1csc(/C(C#N)=N/O)n1 | 3% | 5% | -25
CCc1nnc(NC(=O)CSc2nnc(COc3ccccc3)n2-c2ccc(C)cc2)s1 | -2% | 0% | 23
O=C1Nc2ccc(S(=O)(=O)N3CCCC3)c3cccc1c23 | 2% | -3% | -10
Cc1cc(NC(=O)CCS(=O)(=O)c2nc(-c3ccccc3)cc(C(F)(F)F)n2)no1 | -5% | -8% | 34
CCCCOC(=O)Nc1cccc(C(C)=O)c1 | -5% | -5% | ?
COC(=O)[C@@H]1C[C@H]1[C@@H](NS(=O)(=O)c1ccc2ccccc2c1)c1ccccc1 | 0% | -16% | nt
CCc1c(C(=O)Nc2ccc(OC)cc2)[nH]c(C)c1C(C)=O | -2% | -10% | 28
ClC(=Nc1cccc2ccccc12)N(c1ccccc1)c1ccccc1 | -2%[11.4 µM] | -11%[11.4 µM] | nt
CN(C)c1ccc(NC(=O)/C=C/c2c(Cl)cccc2Cl)cc1 | -2% | nt | -93*
COc1ccc(CCNC(=O)CN(C)S(=O)(=O)c2ccc(Br)s2)cc1OC | -5% | nt | -83*
CCOC(=O)c1nn(-c2cccc(OC)c2)c2nc(CC)c(C#N)c(=O)n12 | 0% | nt | -109*
C=CCN=c1scc(-c2ccc(F)cc2)n1/N=C/c1ccccn1 | -4% | nt | ?
COc1ccc2nc(NC(=O)C3CCCN(S(=O)(=O)c4cccc5nonc45)C3)sc2c1 (centres undefined) | -6% | nt | -100*
Cc1ccc(C(C(=O)NC2CCCC2)N2CCCCC2)cc1 (centres undefined) | 2% | nt | -17
C=Cc1cccc(C)c1 | -2% | -2% | nt
COc1cc([C@H](O)C(=O)O)ccc1O | -2% | 7% | nt
CNC1CCC(c2ccc(Cl)c(Cl)c2)c2ccccc21 (centres undefined) | -6% | nt | nt
CC(Sc1nc2ccccc2[nH]1)C(=O)O (centres undefined) | 13% | 11% | 29
CCc1ccc2c(O)c3c(cc2c1C(=O)OC)C(=O)c1c(O)ccc(O)c1C3=O | -6% | 10% | nt
Cn1c(SC/C=C/c2ccccc2)nnc1-c1ccco1 | 2% | nt | -100*
CCc1cccc(C)c1NC(=O)CSc1nnc(CCCOc2ccc(Cl)cc2Cl)n1C | -5% | nt | -113*
SMILES | ALOX12 inhib | ALOX15B inhib | PNC inhibitor
COc1cccc(CC(=O)N2CCc3nc(-c4ccc(OC)cc4C)c4c(c3C2)CO[C@@H](c2ccccc2)C4)c1 | -4%[11.4 µM] | nt | nt
O=C(COC(=O)Cc1ccsc1)Nc1ccc(Cl)c(S(=O)(=O)N2CCOCC2)c1 | -2% | nt | -87*
C(=Nc1cnc2ccccc2c1)c1ccc2ccccc2n1 | -2%[11.4 µM] | -5%[11.4 µM] | nt
CC(NC(=O)Nc1nccs1)(C(F)(F)F)C(F)(F)F | -5% | 0% | 15
O=c1c2c(ncn2C2CCCC2)n(Cc2ccccc2)c(=O)n1CCOc1ccccc1 | -7% | nt | -27
O=C(NN=C1CCCC1)NC1CCCCC1 | -3% | nt | -118*
c1ccc(C2=Nc3ccccc3SC2c2nc3ccccc3[nH]2)cc1 (centres undefined) | ? | 25µM* | -3
COC(=O)[C@@]1(Cc2ccccc2)[C@H]2c3cc(C(=O)N(C)C)n(CCF)c3C[C@H]2CN1C(=O)c1ccccc1 | 0% | -1% | nt
CCCCSc1cnn(-c2ccccc2)c(=O)c1SCCCC | -3% | nt | -81*
Cc1cc(C)cc(Cn2ncc(Cl)c(Cl)c2=O)c1 | -3% | nt | ?
CC(=O)N1CC=CC1(CC(C)C)C(=O)NCCc1c[nH]c2ccccc12 (centres undefined) | 1% | -6% | -88*
